Measured values from PubChem BioAssay (NCATS).
Results filed as inconclusive are left out. Active and inactive are the calls of the source. Unless noted, calls come from the whole dose curve; as a rule, active = well fitted curve in either direction with a large enough effect (not every such curve was filed as active); inconclusive = small, poorly fitted or top-dose-only effect, or another doubt; inactive = flat fitted curve, though single readings scatter.

How the values were obtained:
[1] = AP1 Signaling Pathway (AID 357); conditions: ME-180 AP-1-bla reporter, EGF-induced, beta-lactamase ratio, 5 h; at 17.2 µM (top of the series) unless noted;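 note: ME-180 reporter cells stimulated with EGF at its EC50 level; % is set by controls: 0 for no effect and ±100 for the full control effect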
In short: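 Modulation of EGF-driven AP-1 transcription was assessed with a beta-lactamase reporter in ME-180 cells. Compound and EC50 EGF were co-incubated 5 hours at 37 °C before 2.5-hour CCF4 loading at room temperature and dual-emission reading.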

[2] = Stat Signaling Pathway (AID 446); conditions: ME-180 SIE beta-lactamase reporter, IL-6 stimulated, 5 h; at 17.2 µM (top of the series) unless noted;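 note: ME-180 cervical cancer cells given 40 pM IL-6 alongside compound; SIE-controlled beta-lactamase reporter measured as 460/530 nm FRET emission ratio; % is set by controls: 0 for no effect and ±100 for the full control effect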
In short: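 FRET read-out (405 nm excitation, 460/530 nm emission) of a beta-lactamase reporter under a STAT-inducible element in ME-180 cervical carcinoma cells. Cells with compound receive 40 pM IL-6 for 5 h. Values are normalised to AC90 stimulation and AC90 JAK-inhibitor controls.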

[3] = molecular target: Glucocorticoid receptor (Homo sapiens) (UniProt P04150); assay: GR-GFP Redistribution (AID 450;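 active = compounds whose dose series gives a full or clear partial fitted curve of increased nuclear translocation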; note: potency is the fitted concentration of half-maximal effect)
Glucocorticoid receptor (Homo sapiens), sequence (P04150 whole entry, looked up): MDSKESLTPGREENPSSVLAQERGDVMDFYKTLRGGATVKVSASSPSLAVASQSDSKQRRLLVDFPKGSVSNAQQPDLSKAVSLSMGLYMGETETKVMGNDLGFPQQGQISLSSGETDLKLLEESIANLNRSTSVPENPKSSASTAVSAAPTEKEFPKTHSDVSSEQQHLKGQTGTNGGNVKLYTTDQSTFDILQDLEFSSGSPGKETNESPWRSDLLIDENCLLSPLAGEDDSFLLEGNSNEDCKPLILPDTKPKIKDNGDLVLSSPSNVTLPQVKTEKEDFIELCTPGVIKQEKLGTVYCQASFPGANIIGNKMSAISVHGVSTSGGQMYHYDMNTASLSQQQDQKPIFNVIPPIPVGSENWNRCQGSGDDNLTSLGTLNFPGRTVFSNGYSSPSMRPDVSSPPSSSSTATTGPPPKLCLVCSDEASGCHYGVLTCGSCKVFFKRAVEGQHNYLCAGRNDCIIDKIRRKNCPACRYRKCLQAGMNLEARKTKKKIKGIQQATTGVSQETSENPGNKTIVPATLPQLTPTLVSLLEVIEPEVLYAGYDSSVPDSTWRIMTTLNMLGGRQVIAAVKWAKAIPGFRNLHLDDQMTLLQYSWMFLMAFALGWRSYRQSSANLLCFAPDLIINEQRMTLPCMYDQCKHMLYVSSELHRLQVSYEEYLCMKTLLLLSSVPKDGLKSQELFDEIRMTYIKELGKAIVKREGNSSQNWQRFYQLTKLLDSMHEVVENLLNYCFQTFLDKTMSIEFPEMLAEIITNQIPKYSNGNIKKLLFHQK

[4] = molecular target: 3',5'-cyclic-AMP phosphodiesterase 4B (Homo sapiens) (UniProt Q07343); assay: qHTS Assay for Inhibitors of PDE-IV (AID 607; active = well fitted activation curve with a large enough effect in the main read-out, with a control signal flat, not every such curve was filed as active; note: % of control where 0% means no effect)
3',5'-cyclic-AMP phosphodiesterase 4B (Homo sapiens), sequence (Q07343 whole entry, looked up): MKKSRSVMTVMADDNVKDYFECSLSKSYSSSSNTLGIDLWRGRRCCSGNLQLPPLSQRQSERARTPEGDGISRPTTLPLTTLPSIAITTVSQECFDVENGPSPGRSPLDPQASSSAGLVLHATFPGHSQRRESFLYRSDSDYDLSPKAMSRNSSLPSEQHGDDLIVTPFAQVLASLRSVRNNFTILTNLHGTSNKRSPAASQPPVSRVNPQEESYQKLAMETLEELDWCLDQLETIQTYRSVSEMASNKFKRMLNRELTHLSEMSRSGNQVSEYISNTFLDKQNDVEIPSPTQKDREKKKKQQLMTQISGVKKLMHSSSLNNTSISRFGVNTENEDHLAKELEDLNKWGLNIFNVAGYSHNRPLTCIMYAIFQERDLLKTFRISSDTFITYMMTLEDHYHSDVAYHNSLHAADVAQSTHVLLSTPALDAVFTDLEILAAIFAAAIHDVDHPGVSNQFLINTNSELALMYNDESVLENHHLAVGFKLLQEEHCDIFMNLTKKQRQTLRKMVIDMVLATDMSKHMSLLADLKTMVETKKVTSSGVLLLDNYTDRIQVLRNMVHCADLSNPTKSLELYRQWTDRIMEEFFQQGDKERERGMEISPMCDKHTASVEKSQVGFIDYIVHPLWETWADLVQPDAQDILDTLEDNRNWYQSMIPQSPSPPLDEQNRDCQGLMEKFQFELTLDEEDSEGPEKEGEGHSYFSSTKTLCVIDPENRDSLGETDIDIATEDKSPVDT
In short: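 Cell-based read-out of cAMP via a modified cyclic nucleotide-gated channel and membrane potential dye (535/590 nm) in HEK293 cells expressing PDE4 endogenously. Compounds tested up to 22.9 uM final; 100 uM RO 20-1724 reference.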

[5] = molecular target: Guanine nucleotide-binding protein G(i) subunit alpha-1 (Homo sapiens) (UniProt P63096); assay: qHTS Assay for Inhibitors of RGS12 GoLoco Motif Activity (Green Fluorophore) (AID 879; active = well fitted curve in the direction sought with a large enough effect; an effect the other way counts as inactive or inconclusive;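 note: 0% = labeled peptide with Gαi1 and full inhibition = labeled peptide alone without protein; negative values mean loss of peptide binding seen as reduced polarization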)
Guanine nucleotide-binding protein G(i) subunit alpha-1 (Homo sapiens), sequence (P63096 whole entry, looked up): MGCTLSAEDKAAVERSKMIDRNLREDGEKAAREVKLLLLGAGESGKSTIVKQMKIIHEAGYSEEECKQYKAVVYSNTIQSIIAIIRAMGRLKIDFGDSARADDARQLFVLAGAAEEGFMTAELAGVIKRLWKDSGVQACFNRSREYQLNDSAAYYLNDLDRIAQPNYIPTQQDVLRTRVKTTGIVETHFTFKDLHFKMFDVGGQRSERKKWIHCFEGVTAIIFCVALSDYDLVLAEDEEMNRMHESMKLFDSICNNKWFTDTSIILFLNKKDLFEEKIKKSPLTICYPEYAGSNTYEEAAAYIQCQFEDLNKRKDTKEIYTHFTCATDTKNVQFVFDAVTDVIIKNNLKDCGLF
In short: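 A drop in FITC polarization marked displacement of the FITC-tagged RGS12 GoLoco peptide (10 nM) from Gαi1 (50 nM). Compounds were incubated 10 min at room temperature in Tris pH 7.5 buffer containing 150 mM NaCl, 0.1 mM GDP and 0.05% NP40; unlabeled peptide titration served as control.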

[6] = qHTS Assay for Identification of Small Molecule Agonists for Thrombopoietin (TPO) Signaling Pathway (AID 917; active = well fitted curve in the direction sought with a large enough effect; an effect the other way counts as inactive or inconclusive; note: % is set by controls: 0 for no effect and ±100 for the full control effect)
In short: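 Stimulation at the TPO EC50 (26 pM final) was used to detect activators. Ba/F3 mouse cells bearing human TPO receptor and a luciferase reporter under the Glycoprotein IIb promoter were exposed to compounds for 24 hrs at 37 C.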

[7] = molecular target: Muscarinic acetylcholine receptor M1 (Rattus norvegicus) (UniProt P08482); assay: qHTS Assay for Antagonists of Acetylcholine Muscarinic M1 Receptor: Kinetic Measurement of Intracellular Calcium Response (AID 943; active = well fitted curve in the direction sought with a large enough effect; an effect the other way counts as inactive or inconclusive;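 note: Fluo-4 calcium signal as peak divided by basal fluorescence over 4 min; nearly all actives have a fitted effect of over 75% in size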)
Muscarinic acetylcholine receptor M1 (Rattus norvegicus), sequence (P08482 whole entry, looked up): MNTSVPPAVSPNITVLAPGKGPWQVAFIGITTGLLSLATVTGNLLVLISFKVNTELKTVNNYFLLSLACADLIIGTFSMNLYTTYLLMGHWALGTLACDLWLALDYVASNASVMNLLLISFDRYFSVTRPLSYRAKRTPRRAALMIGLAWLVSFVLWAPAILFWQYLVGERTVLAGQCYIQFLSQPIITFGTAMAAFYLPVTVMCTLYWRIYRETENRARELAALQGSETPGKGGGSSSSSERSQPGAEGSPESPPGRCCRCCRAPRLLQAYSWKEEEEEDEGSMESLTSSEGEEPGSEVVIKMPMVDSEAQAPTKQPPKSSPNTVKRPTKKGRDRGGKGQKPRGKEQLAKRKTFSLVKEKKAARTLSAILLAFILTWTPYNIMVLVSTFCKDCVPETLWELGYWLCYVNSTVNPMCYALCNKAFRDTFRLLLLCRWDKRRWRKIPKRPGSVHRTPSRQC
In short: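 Quantitative HTS in CHO-M1 (rat receptor) cells: 10 min compound exposure ahead of 100 nM carbachol, Fluo-4 fluorescence followed 4 min, value expressed as peak-to-basal ratio.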

[8] = molecular target: Muscarinic acetylcholine receptor M1 (Rattus norvegicus) (UniProt P08482); assay: qHTS Assay for Antagonists of Acetylcholine Muscarinic M1 Receptor: Measurement of IP-One Response (AID 944; active = well fitted curve in the direction sought with a large enough effect; an effect the other way counts as inactive or inconclusive; note: nearly all actives have a fitted effect of over 75% in size)
In short: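 Antagonism was measured as loss of carbachol-driven (EC80) IP1 accumulation in CHO cells carrying rat M1, using a homogeneous IP-One TR-FRET kit read at 620 and 665 nm.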

[9] = molecular target: Pyruvate kinase (Leishmania mexicana) (UniProt Q27686); assay: qHTS Validation Assay for Inhibitors of Leishmania Mexicana Pyruvate Kinase (AID 945; active = well fitted curve in the direction sought with a large enough effect; an effect the other way counts as inactive or inconclusive;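 note: 0% = DMSO only neutral control wells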)
Pyruvate kinase (Leishmania mexicana), sequence (Q27686 2-499 E452W): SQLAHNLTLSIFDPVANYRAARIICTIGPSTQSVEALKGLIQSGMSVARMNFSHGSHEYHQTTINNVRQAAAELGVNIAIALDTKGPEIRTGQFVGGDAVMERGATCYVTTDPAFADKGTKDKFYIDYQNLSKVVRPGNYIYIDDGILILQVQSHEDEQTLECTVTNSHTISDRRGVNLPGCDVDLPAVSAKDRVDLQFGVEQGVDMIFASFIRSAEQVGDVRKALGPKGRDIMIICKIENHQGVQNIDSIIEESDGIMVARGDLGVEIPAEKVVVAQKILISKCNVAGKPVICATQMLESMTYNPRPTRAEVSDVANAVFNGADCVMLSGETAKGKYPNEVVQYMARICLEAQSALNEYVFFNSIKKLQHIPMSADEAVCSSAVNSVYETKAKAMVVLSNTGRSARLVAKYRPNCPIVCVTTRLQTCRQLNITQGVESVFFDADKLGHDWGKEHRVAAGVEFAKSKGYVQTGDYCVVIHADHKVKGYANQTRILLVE
In short: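 Luminescent ATP detection (PKLight) after a 1 h room-temperature reaction of 0.2 nM LmPYK E451W mutant with 0.5 mM PEP and 0.1 mM ADP at pH 7.2. Activity is normalized to DMSO-only control wells.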

[10] = molecular target: Pyruvate kinase PKM (Homo sapiens) (UniProt P14618); assay: qHTS Assay for Activators of Human Muscle Pyruvate Kinase (AID 954; active = well fitted curve in the direction sought with a large enough effect, not every such curve was filed as active;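 note: 0% = uninhibited enzyme and -100% = no enzyme or full thiadiazolimine inhibition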)
Pyruvate kinase PKM (Homo sapiens), sequence (P14618 whole entry, looked up): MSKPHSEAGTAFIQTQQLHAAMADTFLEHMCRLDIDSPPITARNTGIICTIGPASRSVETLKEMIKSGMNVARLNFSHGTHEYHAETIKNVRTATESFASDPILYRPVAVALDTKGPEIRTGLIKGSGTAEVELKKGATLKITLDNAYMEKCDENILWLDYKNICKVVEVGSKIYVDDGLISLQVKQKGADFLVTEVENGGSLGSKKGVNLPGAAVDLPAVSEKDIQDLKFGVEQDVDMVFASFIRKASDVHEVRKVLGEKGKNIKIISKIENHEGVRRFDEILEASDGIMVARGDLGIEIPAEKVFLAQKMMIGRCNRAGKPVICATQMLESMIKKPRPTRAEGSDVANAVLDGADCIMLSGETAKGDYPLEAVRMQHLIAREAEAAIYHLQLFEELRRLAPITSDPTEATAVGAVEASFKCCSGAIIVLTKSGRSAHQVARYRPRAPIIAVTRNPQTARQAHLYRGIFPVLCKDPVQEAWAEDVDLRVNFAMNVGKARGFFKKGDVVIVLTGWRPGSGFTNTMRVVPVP
In short: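 ATP production by PKM2 detected via luciferase luminescence after 1 h room-temperature reaction (0.1 nM enzyme, PEP at Km 0.5 mM, ADP 0.1 mM, pH 7.2 imidazole buffer). Inhibition scaled to no-enzyme control; activation referenced to 0.3 nM enzyme wells.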

[11] = molecular target: Alpha-galactosidase A (Homo sapiens) (UniProt P06280); assay: Counterscreen for Glucocerebrosidase Inhibitors: qHTS Assay for Human alpha-Galactosidase at pH 4.5 (AID 992; active = well fitted curve in the direction sought with a large enough effect; an effect the other way counts as inactive or inconclusive; note: 0% is about no effect)
Alpha-galactosidase A (Homo sapiens), sequence (P06280 whole entry, looked up): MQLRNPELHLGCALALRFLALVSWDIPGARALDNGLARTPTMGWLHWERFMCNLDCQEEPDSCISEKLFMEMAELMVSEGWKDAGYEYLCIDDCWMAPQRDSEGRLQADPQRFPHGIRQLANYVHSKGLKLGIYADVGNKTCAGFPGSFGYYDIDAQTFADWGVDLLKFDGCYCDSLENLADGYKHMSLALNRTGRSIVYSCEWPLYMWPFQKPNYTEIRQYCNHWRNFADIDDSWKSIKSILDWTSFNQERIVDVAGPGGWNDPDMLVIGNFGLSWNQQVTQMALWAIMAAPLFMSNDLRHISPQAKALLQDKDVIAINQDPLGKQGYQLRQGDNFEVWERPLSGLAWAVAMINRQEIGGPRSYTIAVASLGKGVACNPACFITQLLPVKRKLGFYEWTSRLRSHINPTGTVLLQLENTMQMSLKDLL
In short: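 Fluorogenic 1536-well qHTS at pH 4.5 (citrate, Tween-20): 2 nM enzyme, 80 uM 4-MU-alpha-galactoside, 20 min room temperature, NaOH/glycine stop. Titration 0.7 nM to 77 uM, data normalized to no-enzyme and full-activity controls, Hill-fitted AC50.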

[12] = molecular target: alpha-glucosidase (Oryza sativa, rice) (UniProt Q653V4); assay: Counterscreen for Glucocerebrosidase Inhibitors: qHTS Assay for Rice alpha-Glucosidase at pH 5.0 (AID 997; active = well fitted curve in the direction sought with a large enough effect; an effect the other way counts as inactive or inconclusive;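 note: 0% = full activity with enzyme and -100% = basal without enzyme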)
In short: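 Endpoint fluorogenic assay at pH 5.0: compounds (0.7 nM to 77 uM) titrated against 4 nM rice enzyme and 400 uM 4-MU-alpha-glucoside for 20 min at room temperature; NaOH/glycine stop, read ex 365/em 440 nm, Hill-fitted AC50.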

[13] = qHTS Assay for Identification of Small Molecule Agonists for Hypoxia Response Element Signaling Pathway (AID 914; active = well fitted activation curve with a large enough effect in the signal ratio, with a control signal flat, not every such curve was filed as active; the % refers to the signal ratio; note: potency is the fitted concentration of half-maximal effect; for activation: % of control where 0% means no effect); conditions: ME-180 (cervical carcinoma) HRE-bla reporter, beta-lactamase ratio, CoCl2, 17 h; activation: active compounds read high
In short: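 HRE-bla ME-180 cells, overnight plating in Opti-MEM with 0.5% dialyzed FBS; cpd titration + EC50 CoCl2, 17 h, 37 degrees Celsius; CCF4 2.5 h RT; 460/530 nm ratio; AC50.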

[14] = molecular target: Tumor susceptibility gene 101 protein (Homo sapiens) (UniProt Q99816); assay: qHTS Assay for Iinhibitors of HIV-1 Budding by Blocking the Interaction of PTAP/TSG101: Hit Validation (AID 651600; active = well fitted curve in the direction sought with a large enough effect; an effect the other way counts as inactive or inconclusive; note: potency is the fitted concentration of half-maximal effect; nearly all actives have a fitted effect of over 70% in size)
Tumor susceptibility gene 101 protein (Homo sapiens), sequence (Q99816 whole entry, looked up, the tested form may be a part): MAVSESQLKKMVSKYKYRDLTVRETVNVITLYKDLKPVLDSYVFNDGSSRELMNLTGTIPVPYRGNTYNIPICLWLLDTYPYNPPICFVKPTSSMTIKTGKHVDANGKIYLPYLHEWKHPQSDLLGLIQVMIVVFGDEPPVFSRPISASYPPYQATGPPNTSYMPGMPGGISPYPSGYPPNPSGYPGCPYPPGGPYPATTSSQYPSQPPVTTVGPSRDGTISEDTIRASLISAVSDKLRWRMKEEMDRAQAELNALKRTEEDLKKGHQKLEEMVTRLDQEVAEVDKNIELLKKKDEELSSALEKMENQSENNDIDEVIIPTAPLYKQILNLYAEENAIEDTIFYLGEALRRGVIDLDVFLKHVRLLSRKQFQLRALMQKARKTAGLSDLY
In short: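 Fluorescence polarization binding assay: Tsg101 binding domain (10 uM) mixed with compounds and FITC-labeled PTAP peptide (50 nM) in HEPES pH 7.5, 0.15 M NaCl, 0.01% Tween 20, EDTA, TCEP; 20 min at r.t.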

[15] = qHTS for Inhibitors of the vitamin D receptor (VDR): Hit Validation using a Texas Red Assay (AID 602201; active = well fitted curve in the direction sought with a large enough effect; an effect the other way counts as inactive or inconclusive; note: potency is the fitted concentration of half-maximal effect); conditions: VDR coregulator binding, Texas Red fluorescence polarization; agonist-bound VDR ligand-binding domain
In short: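 Fluorescence polarization (Ex 595/Em 615 nm) of Texas Red (7 nM) with 1.5 uM VDR-LBD and LG19078 (final concentrations). Compounds were incubated for 2 hours at room temperature.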

NC[C@@H]1O[C@@H](O[C@H]2[C@@H](O)[C@H](O[C@@H]3[C@H](O)[C@H](N)C[C@H](N)[C@H]3O[C@@H]3O[C@@H](CO)[C@H](O)[C@H](O)[C@@H]3N)O[C@H]2CO)[C@H](N)[C@H](O)[C@@H]1O
inactive: activity change, negative = inhibition [1] 7.75% [at 38 µM] | activity, negative = inhibition [2] -13.5% [at 38 µM] | Potency [3] > 46 µM | Potency [4] | outcome [5] | Potency [6] | Potency [7] | Potency [8] | Potency [9] | outcome [10] | outcome [11] | outcome [12]

N#CC1=C(N)OC2=C(C(=O)CCC2)[C@]12C(=O)N(CC(N)=O)c1ccccc12
inactive: activity change, negative = inhibition [1] 12% | activity, negative = inhibition [2] 1.02% | Potency [3] > 20.6 µM | activation [13] -22.1%

Cc1c(/C(O)=C2\C(=O)C(=O)N(CCCN(C)C)C2c2ccccc2)cnn1-c1ccccc1 (stereo unspecified)
inactive: activity change, negative = inhibition [1] -3.19% | activity, negative = inhibition [2] 0.518% | Potency [3] > 20.6 µM | activation [13] 3.31%

Cc1ccc(CNC(=O)c2cc3c(=O)n4ccccc4nc3n(Cc3ccco3)c2=N)cc1
inactive: activity change, negative = inhibition [1] 5.13% | activity, negative = inhibition [2] 22.1% | Potency [3] > 20.6 µM
active: Potency [13] 5.01 µM

O=C1c2ccccc2-c2onc3ccc(NCc4ccco4)c1c23
active: Potency [14] 1.63 µM
inactive: activity change, negative = inhibition [1] -13% | activity, negative = inhibition [2] -1.03% | Potency [3] > 20.6 µM

CCCN(CCC)c1nc2ccccc2nc1C(C#N)C(=O)OC(C)COC (stereo unspecified)
inactive: activity change, negative = inhibition [1] -15.4% | activity, negative = inhibition [2] -20.4% | Potency [3] > 20.6 µM | activation [13] -6.34%

CCc1ccc(-c2cn3nc(C)c(C)nc3n2)cc1
active: Potency [13] 10 µM
inactive: activity change, negative = inhibition [1] 0.521% | activity, negative = inhibition [2] 11.8% | Potency [3] > 20.6 µM

O=C(CCN1CCc2ccccc2CC1)c1ccc2c(c1)OCCO2
inactive: activity change, negative = inhibition [1] -22% | activity, negative = inhibition [2] 12.8% | Potency [3] > 20.6 µM
active: Potency [15] 10 µM

CNc1oc(-c2ccccc2Cl)nc1C#N
inactive: activity change, negative = inhibition [1] -4.94% | activity, negative = inhibition [2] -0.918% | Potency [3] > 20.6 µM | activation [13] 10.7%

Cc1nnc2c(NC(C)C)nc3ccccc3n12
active: Potency [13] 10 µM
inactive: activity change, negative = inhibition [1] 14.9% | activity, negative = inhibition [2] -12.6% | Potency [3] > 20.6 µM

O=c1/c(=C\c2cccn2-c2ccccc2)sc2nc3ccccc3n12
inactive: activity change, negative = inhibition [1] 2.64% | activity, negative = inhibition [2] 14.8% | Potency [3] > 20.6 µM
active: Potency [13] 12.6 µM

COC(=O)c1[nH]c2cc(OC)ccc2c1NC(=O)CCN1CCCC(C)(C)C1
inactive: activity change, negative = inhibition [1] -14.5% | activity, negative = inhibition [2] 2.32% | Potency [3] > 20.6 µM | activation [13] 10.2%
